Reference: PubChem BioAssay AID720650 (Broad Institute, 2013)
Unmarked numbers belong to inactive results. Calls of active or inactive are those of the source. How the calls were made is not given here.

test: Biochemical counterscreen for C difficile toxins, absence of UDPG, inhibitor dose response (AID 720650); conditions: series mostly up to 19.5 µM; activity change, negative = inhibition: at the top concentration

Structure (SMILES) | activity change, negative = inhibition | AC50
O=C(Cn1cc(COc2ccc(Cl)c(Cl)c2)nn1)NS(=O)(=O)c1ccccc1OC(F)(F)F | -6.92% | –
FC(F)(F)c1cc(CCN2CCNC[C@H]2Cc2cccc3ccccc23)cc(C(F)(F)F)c1 | – | 19.9 µM (active)
CC(C)(C)N1C(=O)c2ccc(C(=O)Nc3ccc(O)cc3)cc2C1=O | – | 8.25 µM (active)
O=C(C[C@@H]1C[C@H]2c3cc(NC(=O)Nc4ccccc4)ccc3O[C@H]2[C@H](CO)O1)NCc1ccccc1 | 5.75% | –
Cc1ccccc1NS(=O)(=O)c1ccc(OCC(=O)N2CCCCC2)cc1 | 7.54% | –
COc1cc(/C=N/n2c(-c3ccccc3)n[nH]c2=S)ccc1O | 7.21% | –
CCOC(=O)c1ccc(NC(=O)Oc2cc(C)c(Cl)cc2C(C)C)cc1 | -0.216% | –
CC(C)c1cc(CN2CCN(Cc3ccc(F)c(F)c3)C(CCO)C2)[nH]n1 (configuration not stated) | -11.1% | –
S=c1nc(-c2ccc(Cl)cc2)[nH][nH]1 | – | 3.22 µM (active)
Cc1ccc2c(c1)-c1c(cnn1CC(=O)NC(C)CCc1ccco1)CO2 (configuration not stated) | -12.6% | –
COc1ccc2nccc(/C=C/c3ccnc4ccc(OC)cc34)c2c1 | -16% | –
CC(=O)Nc1cccc(NC(=O)c2ccc(Br)cc2)c1 | -14.9% | –
CC(=O)Nc1ccc(S(=O)(=O)Nc2nc3ccccc3nc2-n2ccc(=NC(=O)c3ccc(F)cc3)cc2)cc1 | 9.83% | –
Clc1ccc(/C=C/c2ncc[nH]2)c(Cl)c1 | -10.7% | –
COC(=O)C(Cc1ccccc1)NC(=O)CSc1nc(C)cc(=O)[nH]1 (configuration not stated) | 0.635% | –
Cc1cccc(N/N=C/c2ccncc2)c1 | – | 1.1 µM (active)
O=C(NC(=S)NNC(=O)c1ccccc1F)c1cccnc1 | 9.74% | –
CC(C)Sc1nnc(NC(=O)c2ccco2)s1 | -5.43% | –
ClCC(CNCc1ccccc1)c1ccccc1 (configuration not stated) | -5.16% | –
Cc1scc(C(=O)N2CCN(c3ccc(Cl)cc3)CC2)c1C | 5.76% | –
O=C(C[C@H]1C[C@H]2c3cc(NC(=O)c4ccc5c(c4)OCO5)ccc3O[C@H]2[C@H](CO)O1)NCc1cccc(F)c1 | -11.6% | –
COc1cccc(CC(=O)OCC(=O)Nc2c(C)nn(-c3ccccc3)c2C)c1 | 0.671% | –
